Measured values published in PubChem BioAssay (EPA / NIEHS).
Inconclusive results are not listed. Calls of active or inactive are those of the source. The calls were made as follows, unless noted: active = hit-call score of the fitted dose curve at least 0.9, where 1 is the maximum; inconclusive = response in the unintended direction; inactive = score below 0.9.

Legend:
[1] = molecular target: Cellular tumor antigen p53 (Homo sapiens) (UniProt P04637); assay: TOX21_p53_BLA_p2_ratio: Tox21 HCT-116 p53 Agonism Beta-lactamase Assay, Ratio, Phase 2 (AID 2283592)
Sequence of Cellular tumor antigen p53 (Homo sapiens) (P04637 whole entry, looked up): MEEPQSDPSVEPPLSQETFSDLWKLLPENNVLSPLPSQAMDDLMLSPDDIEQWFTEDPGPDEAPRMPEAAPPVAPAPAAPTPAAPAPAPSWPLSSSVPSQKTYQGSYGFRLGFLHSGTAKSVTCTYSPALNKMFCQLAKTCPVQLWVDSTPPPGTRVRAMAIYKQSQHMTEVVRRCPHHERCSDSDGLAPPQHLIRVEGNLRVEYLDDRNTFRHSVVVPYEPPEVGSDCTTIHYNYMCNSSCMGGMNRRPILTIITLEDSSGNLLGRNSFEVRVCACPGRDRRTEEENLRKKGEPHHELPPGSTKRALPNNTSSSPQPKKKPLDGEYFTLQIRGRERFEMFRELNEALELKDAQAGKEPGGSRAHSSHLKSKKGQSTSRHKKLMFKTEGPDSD
Method in brief: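 An inducible beta-lactamase reporter in HCT116 cells signals p53 pathway activation. After 16 h chemical exposure at 37C, cells load CCF4-AM substrate for 2 h at room temperature; activity is the cleaved/uncleaved emission ratio relative to DMSO.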

[2] = TOX21_p53_BLA_p3_viability: Viability Assessment in the Tox21 HCT-116 p53 Agonism Beta-lactamase Assay, Phase 3 (AID 2283593);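 also: cells exposed to compound for 16 h before reading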
Method in brief: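 HCT-116 cells (4000/well) rested 5 h at 37C, then got DMSO compounds by pin tool (217-fold dilution) for 16 h at 37C, 5% CO2. After the bla read, CellTiter-Glo was added and luminescence read at 30 min, room temperature.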

[3] = molecular target: Cellular tumor antigen p53 (Homo sapiens) (UniProt P04637); assay: TOX21_p53_BLA_p3_ratio: Tox21 HCT-116 p53 Agonism Beta-lactamase Assay, Ratio, Phase 3 (AID 2283596)
Method in brief: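 HCT116 p53-bla cells (4000/well) given compound in DMSO (217-fold dilution) after 5 h, incubated 16 h at 37C. CCF4-AM substrate 2 h at room temperature; 460/530 nm emission ratio, gain fitted against DMSO.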

[4] = TOX21_p53_BLA_p4_viability: Viability Assessment in the Tox21 HCT-116 p53 Agonism Beta-lactamase Assay, Phase 4 (AID 2283597);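 also: hits lower the luminescence signal meaning cytotoxicity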
Method in brief: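 Compound exposure of HCT116 cells lasts 16 h at 37C, 5% CO2, with DMSO stocks diluted 217-fold. Cellular ATP is then quantified by CellTiter-Glo luminescence after 30 min at room temperature.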

[5] = molecular target: Cellular tumor antigen p53 (Homo sapiens) (UniProt P04637); assay: TOX21_p53_BLA_p5_ratio: Tox21 HCT-116 p53 Agonism Beta-lactamase Assay, Ratio, Phase 5 (AID 2283599)
Method in brief: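 HCT-116 cells carrying a p53-inducible beta-lactamase reporter were seeded at 4000 cells/well and dosed after 5 h with compound in DMSO (217-fold dilution). After 16 h at 37C, CCF4-AM substrate was added for 2 h, and the 460/530 nm emission ratio was scored as gain-of-signal versus DMSO.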

[6] = TOX21_p53_BLA_p5_viability: Viability Assessment in the Tox21 HCT-116 p53 Agonism Beta-lactamase Assay, Phase 5 (AID 2283600)
Method in brief: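 Counter-readout for cytotoxicity: ATP-dependent luminescence from CellTiter-Glo, read in the beta-lactamase wells after 30 min at RT, following a 16 h compound exposure at 37C.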

[7] = molecular target: Cellular tumor antigen p53 (Homo sapiens) (UniProt P04637); assay: TOX21_p53_BLA_p4_ratio: Tox21 HCT-116 p53 Agonism Beta-lactamase Assay, Ratio, Phase 4 (AID 2283601)
Method in brief: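 HCT116 cells carrying an inducible beta-lactamase reporter were plated at 4000 cells/well, rested 5 h, then exposed to compounds in DMSO (217-fold dilution) for 16 h at 37C. CCF4-AM substrate was loaded 2 h at room temperature; 460/530 nm emission ratio scored gain-of-signal versus DMSO.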

[8] = CCTE_Harrill_HTTr_Viability_MCF7: CCTE's 6-hour Cell Viability Assessment for the High-Throughput Transcriptomics (HTTr) Platform, in MCF-7 cells cultured in DMEM + 10% fetal bovine serum, Harrill Lab (AID 2284010; active = hit-call score of the fitted dose curve at least 0.9, where 1 is the maximum; inactive = score below 0.9)
Method in brief: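 MCF-7 cells in DMEM + 10% FBS, 384-well, exposed 6 h to an eight-point dilution series. Membrane integrity scored by high-content imaging of propidium iodide exclusion; bidirectional fit versus DMSO.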

[9] = CCTE_Harrill_HTTr_Apoptosis_MCF7: CCTE's 6-hour Apoptosis Assessment for the High-Throughput Transcriptomics (HTTr) Platform, in MCF-7 cells cultured in DMEM + 10% fetal bovine serum, Harrill Lab (AID 2284011; active = hit-call score of the fitted dose curve at least 0.9, where 1 is the maximum; inactive = score below 0.9)
Method in brief: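 Cells are dosed with test chemicals at eight concentrations and imaged 6 hours later for caspase-3/7 activity using a green fluorogenic detection reagent. Activity is fitted in both directions against DMSO controls.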

[10] = CCTE_Harrill_HTTr_CellCount_MCF7: CCTE's Cell Proliferation Assessment for the High-Throughput Transcriptomics (HTTr) Platform, Harrill Lab (AID 2284012);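 also: cells exposed to compound for six hours; intended direction is loss of nuclei count meaning fewer cells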
Method in brief: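 MCF7 cells exposed 6 hours to an eight-point dilution series; Hoechst-stained nuclei counted by high-content imaging. Bidirectional curve fitting against DMSO baseline.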

Measured: outcome

CCOC(=O)CC#N
inactive: [1] | [2] | [3] | [4] | [5] | [6] | [7]

CC(C)(C)NC[C@H](O)COc1nsnc1N1CCOCC1
inactive: [1] | [2] | [3] | [4] | [5] | [6] | [7] | [8] | [9] | [10]
